Experimental data reported in the supplement of paper PMC7156485.
Values joined by “and” are separate entries in the source; they are usually repeats but may differ in a detail not shown here. Equal values may be shown once. ± gives the standard deviation of the averaged measurements.

Experiments:
Details in all cases: concentration: 10 µM; 24 h
HCC1569 [1] = test: cell number relative to DMSO (% of DMSO); higher = more cells (less growth inhibition / toxicity)
How it was run: (§1)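 Six fields per well were imaged at ×10 after the cells were fixed in 3.7% formaldehyde and stained with a rabbit anti-H1.0 antibody, an AlexaFluor 647 secondary and DAPI. The HCC1569 and TDF cells had been plated at 800 per well in 384-well plates (RPMI, 10% FBS) and treated in triplicate with compounds at 10 µM for 24 h at 37 °C. The values are the median of replicates of H1.0 nuclear intensity or cell number, as percent of the plate control. Smoothing for positional effects was applied to HCC1569 data.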

TDF [2] = test: as above
How it was run: as §1

TDF [3] = test: H1.0 immunofluorescence intensity relative to DMSO (% of DMSO); higher = stronger H1.0 induction, active = 120 or more
How it was run: as §1

HCC1569 [4] = test: H1.0 immunofluorescence intensity relative to DMSO (% of DMSO); higher = stronger H1.0 induction, active = 140 or more
How it was run: as §1
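Wherever H1.0 immunofluorescence intensity relative to DMSO is given: TDF is a line of transformed human dermal fibroblasts of mesenchymal origin.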
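Wherever cell number relative to DMSO is given: TDF denotes transformed human dermal fibroblasts of mesenchymal origin.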

Row | SMILES | cell number (HCC1569 [1]) | cell number (TDF [2]) | H1.0 immunofluorescence intensity (TDF [3]) | H1.0 immunofluorescence intensity (HCC1569 [4])
1 | C[C@H](N[C@@H](CCc1ccccc1)C(=O)O)C(=O)N1CCC[C@H]1C(=O)O.O.O | 102 | 94.9 | 101 (inactive) | 109 (inactive)
2 | NC(=O)c1cnccn1 [Pyrazinecarboxamide] | 102 | 106 | 94.2 (inactive) | 110 (inactive)
3 | CC12CCC3c4ccc(O)cc4CCC3C1CCC2O (stereo not given) [Estradiol] | 94.6 | 93.8 | 97.6 (inactive) | 121 (inactive)
4 | CC(C=CC1=C(C)CCCC1(C)C)=CC=CC(C)=CC(=O)O [13-cis-retinoic acid] | 102 | 100 | 88.5 (inactive) | 123 (inactive)
5 | O=C(O)c1cc(O)ccc1O [Gentisic acid] | 104 | 100 | 98.5 (inactive) | 93.5 (inactive)
6 | Nc1nc2ccccc2c2ccccc12 [6-phenanthridinamine] | 88.1 | 64.8 | 97.8 (inactive) | 117 (inactive)
7 | Clc1ccc(COC(Cn2ccnc2)c2ccc(Cl)cc2Cl)c(Cl)c1 (stereo not given) [Miconazole] | 96.8 | 110 | 101 (inactive) | 114 (inactive)
8 | CSc1nc(N)c2ncn(C3OC(COP(=O)([O-])OP(=O)([O-])OP(=O)([O-])[O-])C(O)C3O)c2n1.[Na+].[Na+].[Na+].[Na+] (stereo not given) [2-Methylthioadenosine triphosphate tetrasodium] | 102 | 109 | 93 (inactive) | 95.7 (inactive)
9 | CCCCCN(CCCCC)C(=O)C(CCC(=O)[O-])NC(=O)c1ccc(Cl)c(Cl)c1.[Na+] (stereo not given) [Lorglumide sodium] | 103 | 107 | 100 (inactive) | 89.8 (inactive)
10 | COC1C(OC(N)=O)C(O)C(Oc2ccc3c(O)c(NC(=O)c4ccc(O)c(CC=C(C)C)c4)c(=O)oc3c2C)OC1(C)C.[Na+] (stereo not given) [Novobiocin.Na] | 103 | 112 | 95.7 (inactive) | 103 (inactive)
11 | O=C(CCc1ccc(O)cc1)c1c(O)cc(O)cc1O [Phloretin] | 97.73 ± 0.41 | 98.5 ± 17 | 96.1 (inactive) | 107 (inactive)
12 | O=c1cc(O)cc(C=Cc2ccc(O)c(O)c2)o1 [Hispidin] | 97.3 | 94.8 | 97 (inactive) | 108 (inactive)
13 | CN1C2CCC1CC(OC(c1ccccc1)c1ccccc1)C2.CS(=O)(=O)O (stereo not given) [Benztropine mesylate] | 97.2 | 114 | 97.6 (inactive) | 97.7 (inactive)
14 | COc1cc(OC)cc(C(CNc2ncnc3c2ncn3C2OC(CO)C(O)C2O)c2ccccc2C)c1 (stereo not given) | 101 | 103 | 94.5 (inactive) | 100 (inactive)
15 | CC(=O)NC(CSCC=C(C)CCC=C(C)CCC=C(C)CCC=C(C)C)C(=O)O (stereo not given) | 102 | 98.3 | 105 (inactive) | 95.9 (inactive)
16 | CC(C)(C)C(=O)Oc1ccc(S(=O)(=O)Nc2ccccc2C(=O)NCC(=O)[O-])cc1.O.[Na+] | 101 | 98.8 | 87.6 (inactive) | 108 (inactive)
17 | COC(=O)C1C2CC3c4[nH]c5cc(OC)ccc5c4CCN3CC2CC(OC(=O)c2cc(OC)c(OC)c(OC)c2)C1OC (single isomer, unassigned; (-)) [(-)-Isoreserpine] | 98.9 | 107 | 102 (inactive) | 98 (inactive)
18 | COc1cc2c(cc1OC)-c1cc3ccc(OC)c(OC)c3c[n+]1CC2.[Cl-] [Palmatine chloride] | 100 | 108 | 96.1 (inactive) | 88.6 (inactive)
19 | C=CCc1ccccc1OCC(O)CNC(C)C.Cl (stereo not given) [Alprenolol hydrochloride] | 96.8 | 91 | 103 (inactive) | 104 (inactive)
20 | CCOC(=O)C1=C(C)NC(C)=C(C(=O)OCC)C1c1ccccc1C=CC(=O)OC(C)(C)C [Lacidipine] | 93.2 | 93.4 | 98.1 (inactive) | 125 (inactive)
21 | Cc1ccccc1CNc1ncnc2c1ncn2C1OC(CO)C(O)C1O (stereo not given) [Metrifudil] | 97 | 94.5 | 93.7 (inactive) | 91.4 (inactive)
22 | CNCCC(Oc1ccccc1OC)c1ccccc1.Cl (stereo not given) [Nisoxetine.HCl] | 105 | 101 | 92.1 (inactive) | 109 (inactive)
23 | OCC1OC(n2cnc3c(NCCc4ccccc4)ncnc32)C(O)C1O (stereo not given) [N6-2-Phenylethyladenosine] | 99.4 | 113 | 87.8 (inactive) | 101 (inactive)
24 | COc1cc(Br)c(CC2c3cc(OC)c(OC)cc3CCN2C)cc1OC (racemic) | 99.7 | 98.5 | 97.8 (inactive) | 97.6 (inactive)
25 | CCN(CC)CCNC(=O)c1c(C)[nH]c(C=C2C(=O)Nc3ccc(F)cc32)c1C [Sunitinib] | 92.1 | 58.7 | 106 (inactive) | 173 (active)

Row | SMILES | cell number (HCC1569 [1]) | cell number (TDF [2]) | H1.0 immunofluorescence intensity (TDF [3]) | H1.0 immunofluorescence intensity (HCC1569 [4])
26 | OCC1OC(n2cnc3c(Nc4ccccc4)ncnc32)C(O)C1O (stereo not given) [N6-Phenyladenosine] | 101 | 118 | 86.1 (inactive) | 104 (inactive)
27 | N#CC(=Cc1ccc(O)c(O)c1)C(=O)OCC=Cc1ccccc1 | 91.9 | 105 | 90.5 (inactive) | 115 (inactive)
28 | Cc1ccc(C(=CCN2CCCC2)c2ccccn2)cc1.Cl [Triprolidine hydrochloride] | 106 | 105 | 97.5 (inactive) | 90 (inactive)
29 | CN(CCOc1ccc(NS(C)(=O)=O)cc1)CCc1ccc(NS(C)(=O)=O)cc1 [Dofetilide] | 98 | 121 | 103 (inactive) | 99.5 (inactive)
30 | CC(CN(C)C)CN1c2ccccc2Sc2ccc(C#N)cc21 (stereo not given) | 93.5 | 90.4 | 118 (inactive) | 108 (inactive)
31 | O=C1NC(=O)C(=Cc2ccc3nccnc3c2)S1 [PI 3-Kg Inhibitor] | 103 | 110 | 87.2 (inactive) | 114 (inactive)
32 | CCc1cccc2c3c([nH]c12)C(CC)(CC(=O)O)OCC3 (stereo not given) [Etodolac] | 98.6 | 101 | 97 (inactive) | 105 (inactive)
33 | CCCCCC=CCC=CCC=CCC=CCCCCCC(=O)O [Adrenic acid (22:4 n-6)] | 99 | 107 | 108 (inactive) | 99.9 (inactive)
34 | CC1(C)CCC2=C(O1)c1ccccc1C(=O)C2=O [beta-Lapachone] | 59.7 ± 36 | 25.4 ± 9.7 | 114 (inactive) | 111 (inactive)
35 | Cc1ccc(C)c(-c2cc(C(F)(F)F)nn2-c2ccc(S(N)(=O)=O)cc2)c1 | 101 | 96.8 | 97.5 (inactive) | 101 (inactive)
36 | CC(C)(C)NC(=O)C1CCC2C3CCC4NC(=O)C=CC4(C)C3CCC12C (stereo not given) [Finasteride] | 102 | 97.4 | 95.4 (inactive) | 108 (inactive)
37 | CCCCCCCCCCCC1=C(O)C(=O)C=C(O)C1=O [Embelin] | 98.8 | 97.1 | 97.6 (inactive) | 87.3 (inactive)
38 | OC1c2ccccc2N=C2CCCN21 (stereo not given) [Peganole] | 95 | 93.7 | 95.3 (inactive) | 91.1 (inactive)
39 | O=C(CCCCCCc1ccccc1)c1ncc(-c2ccccn2)o1 [7-phenyl-1-[5-(2-pyridinyl)-1,3-oxazol-2-yl]-1-heptanone] | 104 | 104 | 98.3 (inactive) | 107 (inactive)
40 | COc1ccc(CC(=O)NC(N=C(NC#N)Nc2cccc3ncccc23)C(C)(C)C)cc1OC (stereo not given) | 99.9 | 107 | 93.5 (inactive) | 96.8 (inactive)
41 | S=C(Nc1ccccc1)Nc1nccs1 [1-Phenyl-3-(2-thiazolyl)-2-thiourea] | 95.5 | 86.9 | 99.5 (inactive) | 102 (inactive)
42 | CC12C=CC(=O)C=C1CCC1C2=CCC2(C)C(C(=O)CN3CCN(c4cc(N5CCCC5)nc(N5CCCC5)n4)CC3)CCC12.O=C(O)C=CC(=O)O (stereo not given) | 91.7 and 96.8 | 93.4 and 95.2 | 95.3 (inactive) and 98.1 (inactive) | 98 (inactive) and 96.5 (inactive)
43 | O=C(c1ccc(C(=O)N2CCC(N3CCCC3)CC2)c(Nc2ccccc2)c1)N1CCC(N2CCCC2)CC1 | 99.8 | 104 | 86.5 (inactive) | 102 (inactive)
44 | N[C@@H](Cc1c[nH]c2ccccc12)C(=O)O [L-Tryptophan] | 101 | 103 | 96.6 (inactive) | 108 (inactive)
45 | CC1OC(OCC2OC(Oc3cc(O)c4c(c3)OC(c3ccc(O)cc3)CC4=O)C(O)C(O)C2O)C(O)C(O)C1O (stereo not given) [Narirutin] | 101 | 103 | 94.7 (inactive) | 80.9 (inactive)
46 | O=C(O)c1ccccc1Nc1cccc(C(F)(F)F)c1 [Flufenamic acid] | 103 | 105 | 91.9 (inactive) | 106 (inactive)
47 | O=C1NC(=O)C(c2ccccc2[N+](=O)[O-])=C1Nc1ccc(O)c(Cl)c1 | 96.8 | 107 | 97.8 (inactive) | 111 (inactive)
48 | CCCCN1CC(O)C(O)C(O)C1CO (stereo not given) [Miglustat] | 100 | 95.6 | 97.2 (inactive) | 114 (inactive)
49 | CC(C)NCC(O)c1ccc(O)c(O)c1 (racemic) [DL-Isoproterenol] | 107 | 108 | 93.8 (inactive) | 101 (inactive)
50 | CC1CNc2c(cccc2S(=O)(=O)NC(CCCN=C(N)N)C(=O)N2CCC(C)CC2C(=O)O)C1 (stereo not given) [Argatroban] | 107 | 104 | 94.1 (inactive) | 112 (inactive)
